Most compounds without a hit are left out; they make up all but 4% or so of the library.
Shn3 inh set2: inhibitors of Schnurri-3 3'UTR reporter in osteoblasts; 360,000 compounds, 0.52% hits; inhibition, % at 12.5 µM; AID 588674; Clone20 osteoblast Shn3 3'UTR firefly luciferase, 24 h;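 active = mean inhibition of at least 75% with every replicate also reaching 75%; inconclusive = mean inhibition at least 75% but some replicate below; inactive = mean inhibition below 75%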;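 also: 0% = median of neutral control wells and 100% = pilot-screen positive control compound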
Gli-Sufu block: blocks Gli-Sufu signaling in a luciferase reporter; Sufu-KO-LIGHT fibroblasts, Gli luciferase reporter luminescence; inhibition, % at 5 µM; 340,000 compounds, 0.74% hits;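 active = inhibition above about 55%, limit read from the data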;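 also: 0% = DMSO-treated cells and 100% = wells with medium but no cells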
PAX8 inh HTS: inhibitors of PAX8 transcriptional activity in RMG-I cells | RMG-I TPO-luciferase reporter, SteadyGlo, 24 h | inhibition, % at 12.6 µM | 360,000 compounds, 1.2% hits;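 active = mean replicate inhibition at least 60% with every replicate also reaching 60%; inconclusive = only one of the two criteria is met; inactive = mean below 60% and not all replicates reaching 60%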;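 also: luciferase light reporting Pax8 driven TPO promoter activity; plate controls were median of neutral control wells for no effect and mitoxantrone controls for full effect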
CSC inhib: cancer stem cell inhibition; AID 2717; inhibition, % at 7.5 µM; cancer stem cell-like cells viability, luminescence; 300,000 compounds, 1.1% hits; in the data active = inhibition above about 75%; inconclusive = no clear call, values can overlap the other calls; tested in HMLE shEcad cells
Beta cell apopt: blocks beta cell apoptosis | INS-1E cytokine-induced death, ATP luminescence, 48 h; percent of positive-control rescue, neutral wells zero | protection from apoptosis, % (no concentration beside the values) | 300,000 compounds, 0.8% hits | AID 435005;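 active = Every replicate reaches about 75%, or at least half do and their mean reaches it too, limit read from the data; inconclusive = At least half of replicates reach the limit but their mean does not; inactive = Under half of replicates reach the limit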;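 also: 0% = cytokine-treated negative control wells and 100% = positive control rescue; higher means more ATP so stronger rescue from cytokine killing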
Mdm2-MdmX inh: disrupts the human Mdm2-MdmX interaction | O15151+Q00987 | 330,000 compounds, 3% hits | inhibition, % at 8 µM | SaOS-2 split-luciferase Mdm2/MdmX complementation, luminescence | AID 485346;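 active = inhibition of at least 50% at 8 µM in the primary screen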
Target sequence (O15151 whole entry, looked up): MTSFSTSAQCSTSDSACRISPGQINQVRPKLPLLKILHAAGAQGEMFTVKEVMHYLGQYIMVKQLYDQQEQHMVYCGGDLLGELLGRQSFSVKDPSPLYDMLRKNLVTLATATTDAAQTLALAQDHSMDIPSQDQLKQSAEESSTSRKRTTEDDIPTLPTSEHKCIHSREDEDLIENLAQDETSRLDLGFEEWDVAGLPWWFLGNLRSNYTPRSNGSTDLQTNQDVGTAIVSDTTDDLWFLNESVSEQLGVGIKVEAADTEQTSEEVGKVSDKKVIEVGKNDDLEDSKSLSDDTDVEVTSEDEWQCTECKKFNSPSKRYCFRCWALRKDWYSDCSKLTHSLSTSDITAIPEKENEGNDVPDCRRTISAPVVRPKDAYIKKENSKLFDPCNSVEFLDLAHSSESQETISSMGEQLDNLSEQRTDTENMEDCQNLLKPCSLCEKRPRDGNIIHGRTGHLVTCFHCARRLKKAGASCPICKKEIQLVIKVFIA
Target sequence (Q00987 whole entry, looked up): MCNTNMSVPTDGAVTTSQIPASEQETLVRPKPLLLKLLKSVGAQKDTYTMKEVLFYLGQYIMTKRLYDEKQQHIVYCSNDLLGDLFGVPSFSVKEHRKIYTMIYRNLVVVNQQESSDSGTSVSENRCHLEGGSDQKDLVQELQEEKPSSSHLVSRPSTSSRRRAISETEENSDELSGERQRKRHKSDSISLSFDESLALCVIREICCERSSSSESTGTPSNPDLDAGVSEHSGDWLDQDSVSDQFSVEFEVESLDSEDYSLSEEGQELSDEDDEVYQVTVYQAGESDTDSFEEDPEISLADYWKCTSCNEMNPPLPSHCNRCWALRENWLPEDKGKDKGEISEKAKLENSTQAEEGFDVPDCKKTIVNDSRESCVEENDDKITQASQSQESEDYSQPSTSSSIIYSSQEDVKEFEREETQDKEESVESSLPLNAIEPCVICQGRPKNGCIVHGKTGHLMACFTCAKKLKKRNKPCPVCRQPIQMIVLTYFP
Mdm2 MdmX conf: confirmation of human Mdm2/MdmX interaction inhibitors | shares compounds with Mdm2-MdmX inh | Mdm2-MdmX binding, luminescent assay | inhibition, % at 8 µM | 10,000 compounds, 55% hits | AID 489028; in the data active = inhibition above about 40%
Full FLuc ctr: full-length luciferase inhibition in Mdm2/MdmX counter-screen; shares compounds with Mdm2-MdmX inh; SaOS-2 full-length luciferase counterscreen, luminescence; inhibition, % at 8 µM; 6,200 compounds, 77% hits; AID 504607;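 active = mean inhibition at 8 µM reaching about 37%, which flags the compound as non-specific, limit read from the data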;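 also: p53-null SaOS-2 cells with luciferase driven by a doxycycline-inducible promoter; compound on cells about two nights before reading with doxycycline added after day one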
* = called active by the depositor; ? = inconclusive; . = no result shown.

SMILES	Shn3 inh set2	Gli-Sufu block	PAX8 inh HTS	CSC inhib	Beta cell apopt	Mdm2-MdmX inh	Mdm2 MdmX conf	Full FLuc ctr
C[C@H](CO)N1C[C@H](C)[C@H](CN(C)S(=O)(=O)c2ccccc2)Oc2c(NC(=O)c3ccncc3)cccc2C1=O	.	.	-16	.	.	.	.	.
CO[C@@H]1CN(C)C(=O)c2ccc(NC(C)=O)cc2OC[C@H](C)N(C(=O)CN(C)C)C[C@@H]1C	.	.	-16	.	.	.	.	.
N#C[C@H]1[C@@H](c2ccccc2-c2cccc(F)c2)[C@@H](CO)N1C(=O)C1CCCCC1	.	.	-31	.	.	.	.	.
CN1CCN(C(=O)CCN2C(=O)/C(=C\c3ccc(F)cc3)SC2=S)CC1	-76	-1	-2	11	1	25	.	.
CCCNC(=O)N1C[C@@H](O)COC[C@@H]2O[C@@H](CC(=O)N3CCOCC3)CC[C@H]21	.	.	-14	.	.	.	.	.
COCCNC(=O)/C(C#N)=C\c1ccc(CNC(=O)C(=O)Nc2ccc(C)c(C)c2)o1	14	-4	-2	-4	0	-7	.	.
COCCN1C(=O)c2cc(C(=O)Nc3cccc(F)c3)ccc2C1Nc1cccc(F)c1 (stereo not drawn)	11	8	11	9	10	5	.	.
C[C@H](CO)N1C[C@H](C)[C@H](CN(C)C(=O)Nc2ccc3c(c2)OCO3)OCCCC[C@H](C)Oc2ccc(NS(=O)(=O)c3ccc(Cl)cc3)cc2C1=O	.	.	3	.	.	.	.	.
CCN(CC)CCNC(=O)c1ccc(NC(=O)c2ccc(COc3ccccc3)cc2)cc1	-8	12	-5	-6	1	83*	34	.
Cc1ccc(S(=O)(=O)n2ccc3c(OCCOCCNCc4ccc(F)cc4)cccc32)cc1	77	12	54	59	30	54*	23	.
O=C(CCl)Nc1cccc(S(=O)(=O)NC2=NCCC2)c1	-15	11	4	-2	-1	54*	44*	68*
COc1ccc(-n2c(C)c(C(C)=O)c3cc(OC(C)=O)ccc32)cc1	18	-14	6	10	8	82*	86*	6
CC1(C)C2CC[C@]3(C)C(CC=C4[C@@H]5C[C@@](C)(CO)[C@@H]6C[C@@]5(CC[C@]43C)C(=O)O6)[C@@]2(C)CC[C@@H]1O (stereo partly drawn)	.	-3	.	-15	0	25	.	.
Cc1nc2ccccc2c(=O)n1/N=C/c1ccc(O)c(O)c1O	1	8	18	-3	-5	-23	.	.
Cn1nc(C(F)(F)F)c(C#N)c1N1CCN(c2ccccc2)CC1	17	-12	.	0	-12	41	.	.
CCCc1c(NC(=O)Nc2ccc(F)cc2)cnn1-c1ccccc1	16	-25	-8	42	-5	89*	61*	29
O=c1[nH]c(CCl)nc2cc(-c3ccc(F)cc3)sc12	-44	-51	-56	25	18	94*	14	.
O=S(=O)(c1ccccc1C(F)(F)F)N1CCN(c2ncnc3sccc23)CC1	?	9	24	6	27	29	.	.
O=C(C[C@H]1C=C[C@@H](NC(=O)c2ccncc2)[C@H](CO)O1)Nc1ccc(-c2ccccc2)cc1	.	.	-6	.	.	.	.	.
COc1cccc(/C=N/NC(=O)c2cccc([N+](=O)[O-])c2)c1OS(=O)(=O)c1ccccc1	14	1	9	-17	2	6	.	.
CC(C)=NOc1cc(NC(=O)CCl)cc([N+](=O)[O-])c1	74	14	-7	-6	-42	95*	70*	56*
Cc1cccc(S(=O)(=O)N2C[C@@H]3[C@H](c4ccccc42)[C@H](CO)N3CC2CCCC2)c1	.	.	27	.	.	.	.	.
CCOC(=O)N1CCN(S(=O)(=O)c2ccc(C(=O)Nc3nc4ccc(F)cc4s3)cc2)CC1	84	10	.	34	39	55*	23	.
CCc1cc2c(=O)c(-c3cnn(-c4ccccc4)c3)c(C)oc2cc1OCC(=O)Nc1ccc(F)c(F)c1	7	-11	8	28	-3	62*	74*	87*
CCOc1cccc2sc(N(CCN(C)C)C(=O)/C=C/c3cccs3)nc12	-42	18	.	0	17	65*	26	.
CCOCCCn1c(SCC(=O)Nc2cc(C(C)(C)C)nn2-c2ccccc2)nc2ccccc2c1=O	-8	-7	10	7	5	54*	8	.
Cc1ccccc1Cn1cc(NC(=O)c2cc(-c3cccs3)on2)cn1	-16	1	.	34	32	58*	13	.
COc1ccc(-c2[nH]ncc2N=Nc2ccccc2)cc1	-13	2	-18	94*	-14	66*	58*	85*

Screens deposited in PubChem BioAssay by several laboratories.
